IL1B secr inh: inflammasome signaling inhibition, IL-1 beta readout | THP-1 LPS/ATP IL-1B secretion, AlphaLISA, 16 h; stronger effect = lower value | activity change, % at 57.5 µM | 360,000 tested, 4.7% active; in the data active = activity change below about -50%; inconclusive = mostly about -30% to -49%
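THP-1 cells pretreated 1 hr with compounds (up to 57.5 uM final), then stimulated with LPS (250 ng/mL final) plus ATP (1.25 mM final); secreted IL-1B measured by AlphaLISA after 16 hr, decreased signal indicating inhibition.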
HT1080 IDH1KD tx: toxicity to HT-1080 IDH1 knockdown cells (counter line) | HT-1080 IDH1 knockdown viability, ATP luminescence, 48 h | Potency, µM (titrated, usually from 46.1 µM), actives largely listed as cytotoxic | 360,000 tested, 2% active | AID 686971
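In this qHTS, HT-1080 cells depleted of IDH1 are exposed for 48 h at 37 °C to compound titrations. Toxicity is scored from CellTiter-Glo luminescence, with DMSO as full viability and medium alone as none.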
HT1080NT lethal: kills 2HG-producing HT-1080-NT fibrosarcoma cells; 360,000 tested, 1.6% active; HT-1080-NT fibrosarcoma viability, CellTiter-Glo ATP luminescence, 48 h; Potency, µM (top dose mostly 46.1 µM), actives largely listed as cytotoxic;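 also: NT is the 2HG producing partner of a matched IDH1 knockdown line; nearly all actives have a fitted effect of over 55% in size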
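Luminescent CellTiter-Glo readout after 48 hours of compound exposure at 37 degrees C defined viability of HT-1080-NT cells. Activity was normalized to DMSO wells and cell-free media wells; concentration-response curves were fitted and assigned curve classes.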
DT40 TDP1 no CPT: qHTS for Inhibitors of human tyrosyl-DNA phosphodiesterase 1 (TDP1): qHTS in cells in absence of CPT; AID 686978, 2013; 420,000 tested, 15% active; Potency, µM (top dose mostly 46.2 µM), usual class: inhibitors; DT40 Tdp1-/- hTDP1 cells, no CPT, ATP luminescence, 48 h; also: nearly all actives have a fitted effect of over 55% in size
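Growth kinetics read by CellTiter-Glo luminescence after ≥48 hr at 37 °C. Cells: DT40 Tdp1-/- stably carrying human TDP1, 400 per well, compound exposure in the absence of CPT (DMSO vehicle).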
TDP1 cell CPT: DT40-hTDP1 cell growth loss with CPT; chicken DT40 Tdp1-/-;hTDP1 cells + 20 nM CPT, ATP luminescence, 48 h; Potency, µM (doses to about 46.2 µM), most hits filed as inhibitors; 420,000 tested, 12% active; AID 686979; also: nearly all actives have a fitted effect of over 55% in size
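Chicken DT40 Tdp1-/- cells complemented with human TDP1, 400 cells/well, exposed to compounds plus 20 nM camptothecin for at least 48 h at 37 C; viability read as ATP content by CellTiter-Glo luminescence.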
Of the large screens only hits and unclear results are named; the others gave an inactive call. Hits are enriched below; roughly 19% of the tested compounds scored in any of these assays. Unless noted, calls follow the shape of the dose curve; as a rule, active = well fitted curve in the direction sought with a large enough effect; inconclusive = small, poorly fitted or top-dose-only effect, or another doubt; inactive = no such curve, though single readings can be large; an effect the other way counts as inactive or inconclusive.

CC(C)N(CCO)C(=O)CCc1nnc(Cc2cccc(C(F)(F)F)c2)o1	none
O=C(NN=Cc1c(O)ccc2ccccc12)C1CC1	HT1080 IDH1KD tx 12µM, HT1080NT lethal inconclusive, DT40 TDP1 no CPT 5.2µM, TDP1 cell CPT 5.8µM
CCN(CC)CC(=O)Nc1ccc(Oc2ccc(NC(=O)CN(CC)CC)cc2)cc1	IL1B secr inh -58, HT1080NT lethal inconclusive
Cc1cc(C)n2nc(C(=O)N/N=C/c3ccccc3Cl)nc2n1	none
COc1cc(Br)cc(/C=N/NC(=O)Cc2ccccc2)c1O	HT1080 IDH1KD tx 8.2µM, HT1080NT lethal 18µM, DT40 TDP1 no CPT 0.46µM, TDP1 cell CPT 0.52µM
CNC(=O)OCc1nc(SSC(C)(C)C)n(C)c1COC(=O)NC	IL1B secr inh -100, HT1080 IDH1KD tx 18µM, HT1080NT lethal inconclusive, DT40 TDP1 no CPT 2.1µM, TDP1 cell CPT 2.1µM
CCCCCNCC(=O)Nc1cccc(C(=O)Nc2cccc(C(F)(F)F)c2)c1	IL1B secr inh -101, HT1080 IDH1KD tx 16µM, HT1080NT lethal 21µM, DT40 TDP1 no CPT inconclusive, TDP1 cell CPT inconclusive
CCOc1ccc(C(=O)Nc2nnc(C3=COCCO3)o2)cc1	DT40 TDP1 no CPT inconclusive, TDP1 cell CPT inconclusive
Cc1ccc2nc(-c3ccc(Cl)cc3)c(Cc3cccc(Cl)c3)n2c1	HT1080 IDH1KD tx inconclusive, HT1080NT lethal inconclusive, DT40 TDP1 no CPT inconclusive, TDP1 cell CPT inconclusive
Cc1nn(C)c(Cl)c1NC(=O)OCc1ccc(Cl)cc1Cl	DT40 TDP1 no CPT 13µM, TDP1 cell CPT 14.6µM
CC(=O)Nc1cccc(C(=O)NNC(=O)c2ccc(-n3cnnn3)cc2)c1	none
CCCCC[C@H](O)/C=C/C1C(=O)C=C[C@H]1C/C=C\CCCC(=O)OC (some centres not stated)	IL1B secr inh -102, HT1080 IDH1KD tx inconclusive, HT1080NT lethal inconclusive, DT40 TDP1 no CPT 7.3µM, TDP1 cell CPT 5.8µM
O=C(c1ccc2c(=O)n(Cc3ccc4c(c3)OCO4)c(=S)[nH]c2c1)N1CCN(Cc2ccccc2)CC1	DT40 TDP1 no CPT inconclusive, TDP1 cell CPT inconclusive (no result: IL1B secr inh)
CC(C)CCCCCCCCCCCCC(=O)NCC(=O)NC1C(C)OC(Nc2ncnc3nc[nH]c23)C(O)C1O (configuration not stated)	IL1B secr inh -93.0, HT1080 IDH1KD tx 0.116µM, HT1080NT lethal 1.84µM, DT40 TDP1 no CPT 0.0326µM, TDP1 cell CPT 0.0206µM
CCOC(=O)C1=C(C)N(CCCC(=O)O)C(=O)NC1c1ccc([N+](=O)[O-])cc1 (configuration not stated)	none
COc1cc(=O)n2c(c1C(=O)N(C)Cc1nonc1C)CCN(Cc1cccc3ccccc13)CC2	DT40 TDP1 no CPT inconclusive (no result: IL1B secr inh, HT1080 IDH1KD tx, HT1080NT lethal)
Cc1cc(NC(=O)CSc2nnc(-c3ccccc3)c(-c3ccccc3)n2)no1	HT1080 IDH1KD tx 5.2µM, HT1080NT lethal 2.9µM, DT40 TDP1 no CPT 5.2µM, TDP1 cell CPT 3.7µM
COC(=O)c1ccc2c(=O)n(Cc3ccc(C(=O)NC(C)C)cc3)c(=S)[nH]c2c1	DT40 TDP1 no CPT 23µM, TDP1 cell CPT inconclusive
CC1CN(Cc2ccccc2)c2nc3c(c(=O)[nH]c(=O)n3C)n2C1 (configuration not stated)	none
O=[N+]([O-])c1cc(CN2CCCC2)ccc1Sc1ccc(Cl)cc1	HT1080 IDH1KD tx inconclusive, DT40 TDP1 no CPT 8.2µM, TDP1 cell CPT 10.3µM
Cc1ccc2cc(CN(C(=O)c3ccc4c(c3)OCO4)C3CC3)c(N(C)C)nc2c1	none (no result: IL1B secr inh, HT1080 IDH1KD tx, HT1080NT lethal)
COC(=O)c1c(C(=O)OC)c(-c2ccc(C)cc2)n2c1CS(=O)(=O)C2	DT40 TDP1 no CPT inconclusive
Cc1ccc(OCc2cn3cccnc3n2)cc1	none
CCN1C(=O)c2ccccc2S(=O)c2ccc(C(=O)NCc3ccccc3OC)cc21 (configuration not stated)	DT40 TDP1 no CPT 23µM, TDP1 cell CPT inconclusive (no result: IL1B secr inh, HT1080 IDH1KD tx, HT1080NT lethal)
Cc1cccc(C2c3[nH]c4ccccc4c3CCN2Cc2cccn2-c2ncccn2)c1 (configuration not stated)	IL1B secr inh -87.2, HT1080 IDH1KD tx inconclusive, HT1080NT lethal inconclusive, DT40 TDP1 no CPT 23.1µM, TDP1 cell CPT inconclusive
O=C(NNc1nc(-c2ccc(F)cc2)cs1)c1ccccc1	HT1080 IDH1KD tx inconclusive, HT1080NT lethal inconclusive, DT40 TDP1 no CPT 4.1µM, TDP1 cell CPT 2.6µM
O=[N+]([O-])c1cc(S(=O)(=O)NCCCN2CCOCC2)ccc1Cl	IL1B secr inh -64.3

Source: PubChem (National Center for Advancing Translational Sciences (NCATS))
